Among all 5,500 compounds or so, about 2,000 (36%) were called active. Another 18% or so got no clear call; they are omitted. No stated cut-off is given here; in the data, active means normalized growth mostly below about 0.91 (no sharp cut-off); inconclusive means no clear call, values can overlap the other calls; inactive means mostly above about 0.92. The list shows a part of the results.
Assay: chemical genetic growth profiling, strain panel (AID 1159580);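 further: tested at 20 µM; growth read once vehicle control cultures reached saturation at 30 °C; 1 = growth at the plate median or of vehicle wells; lower values mean less growth of the strain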
Conditions: S. cerevisiae deletion strains, growth OD

Measured: normalized growth

COc1cc(OC)c2c(=O)c(-c3ccccc3)coc2c1
inactive: locus YAL021C, strain ccr4, hits give low values 0.991 | locus YAL030W, strain snc1, hits give low values 0.991 | locus YBL061C, strain skt5, hits give low values 0.958 | locus YBR009C, strain hhf1, hits give low values 0.928 | locus YBR023C, strain chs3, hits give low values 0.915 | locus YBR171W, strain sec66, hits give low values 1.01 | locus YBR231C, strain swc5, hits give low values 0.951 | locus YBR279W, strain paf1, hits give low values 0.953 | locus YCL011C, strain gbp2, hits give low values 0.936 | locus YCL016C, strain dcc1, hits give low values 0.965 | locus YCL069W, strain vba3, hits give low values 0.982 | locus YCR088W, strain abp1, hits give low values 0.993 | locus YDL005C, strain med2, hits give low values 1.04 | locus YDL040C, strain nat1, hits give low values 0.99 | locus YDR001C, strain nth1, hits give low values 0.994 | locus YDR069C, strain doa4, hits give low values 1.02 | locus YDR137W, strain rgp1, hits give low values 0.911 | locus YDR159W, strain sac3, hits give low values 0.963 | locus YDR297W, strain sur2, hits give low values 0.995 | locus YDR334W, strain swr1, hits give low values 1 | locus YDR335W, strain msn5, hits give low values 0.98 | locus YEL003W, strain gim4, hits give low values 0.967 | locus YEL037C, strain rad23, hits give low values 0.998 | locus YEL061C, strain CIN8 (second series), hits give low values 1 | locus YER015W, strain faa2, hits give low values 0.956 | locus YER016W, strain bim1, hits give low values 1 | locus YER111C, strain swi4, hits give low values 1.02 | locus YFR010W, strain ubp6, hits give low values 1.01 | locus YGL167C, strain pmr1, hits give low values 0.985 | locus YGL173C, strain kem1, hits give low values 0.985 | locus YGL227W, strain vid30, hits give low values 1 | locus YGL253W, strain hxk2, hits give low values 0.935 | locus YHR013C, strain ard1, hits give low values 0.974 | locus YHR027C, strain rpn1, hits give low values 1 | locus YJL092W, strain hpr5, hits give low values 0.994 | locus YJL095W, strain BCK1 (second series), hits give low values 0.979 | locus YJL115W, strain asf1, hits give low values 1 | locus YJL129C, strain trk1, hits give low values 0.964 | locus YJL154C, strain vps35, hits give low values 1 | locus YJL164C, strain tpk1, hits give low values 0.935 | locus YJL166W, strain qcr8, hits give low values 0.934 | locus YJL187C, strain SWE1, hits give low values 0.997 | locus YKL160W, strain elf1, hits give low values 0.93 | locus YKR026C, strain gcn3, hits give low values 0.99 | locus YKR091W, strain srl3, hits give low values 0.996 | locus YLL001W, strain dnm1, hits give low values 0.941 | locus YLL026W, hits give low values 0.99 | locus YLL041C, strain sdh2, hits give low values 0.991 | locus YLR027C, strain aat2, hits give low values 0.947 | locus YLR221C, strain rsa3, hits give low values 0.947 | locus YLR258W, strain gsy2, hits give low values 0.925 | locus YLR262C, strain YPT6 (second series), hits give low values 0.91 | locus YLR342W, strain FKS1, hits give low values 0.911 | locus YLR357W, strain rsc2, hits give low values 1.03 | locus YLR370C, strain arc18, hits give low values 0.939 | locus YLR384C, strain iki3, hits give low values 1 | locus YML120C, strain ndi1, hits give low values 0.946 | locus YMR058W, strain fet3, hits give low values 0.978 | locus YMR125W, strain sto1, hits give low values 0.971 | locus YMR129W, hits give low values 0.999 | locus YMR205C, strain PFK2, hits give low values 0.954 | locus YMR231W, strain pep5, hits give low values 0.994 | locus YNL209W, strain ssb2, hits give low values 0.984 | locus YNL248C, strain rpa49, hits give low values 0.995 | locus YNL322C, strain KRE1 (second series), hits give low values 0.972 | locus YNR049C, strain mso1, hits give low values 1.01 | locus YOR001W, strain rrp6, hits give low values 0.96 | locus YOR070C, strain gyp1, hits give low values 0.976 | locus YOR080W, strain dia2, hits give low values 1.01 | locus YOR083W, strain WHI5, hits give low values 0.902 | locus YOR106W, strain vam3, hits give low values 0.89 | locus YOR265W, strain rbl2, hits give low values 1 | locus YOR290C, strain snf2, hits give low values 0.893 | locus YPL051W, strain arl3, hits give low values 0.936 | locus YPL078C, strain atp4, hits give low values 0.933 | locus YPL106C, strain sse1, hits give low values 1.01 | locus YPL240C, strain hsp82, hits give low values 0.986
active: locus YAL026C, strain drs2, hits give low values 0.895 | locus YDR195W, strain ref2 1.22 [resistant] | locus YDR392W, strain spt3, hits give low values 0.637 | locus YER155C, strain BEM2 (second series), hits give low values 0.596 | locus YGL240W, strain doc1, hits give low values 0.835 | locus YHR142W, strain chs7, hits give low values 0.824 | locus YLR320W, strain mms22, hits give low values 0.87 | locus YNL071W, strain lat1, hits give low values 0.807 | locus YOR270C, strain vph1, hits give low values 0.767
